From the supplement of paper PMC4723716
± gives the uncertainty stated by the source. Whole data set: some 9,900 compounds, median “viability index relative to DMSO control” near 1, cut for the lowest 2% near 0.85. Shown is part of a subset that was picked to be rich in the lowest values.

Tested on: Plasmodium falciparum NF54 stage V gametocytes
Assay: viability index relative to DMSO control (fraction); higher = less gametocyte killing
Settings: 2.5 µM, library set: Broad Institute DOS, incubation time: 72 h
Procedure, shortened: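 P. falciparum NF54 stage V gametocytes in serum-free screening medium (0.75% gametocytemia, 1.25% hematocrit, 10 µl) were incubated with compound at 2.5 µM in 1,536-well plates for 72 hr at 37°C under low oxygen. Then 3 µl of 2.5 µM MitoTracker Red CMXRos plus 0.13% saponin was added for one to two hours. One field per well was imaged, 20–70 µm2 red particles were counted, and the viability index was the count divided by the plate mean of DMSO wells.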

| Compound | viability index |
| --- | --- |
| OC[C@@H]1[C@@H](c2ccc(-c3cccnc3)cc2)[C@@H]2CN(Cc3ccccn3)CCCCN12 | 0.737 ± 0.12 |
| COCC(=O)Nc1ccc2c(c1)C(=O)N(C)C[C@@H](OC)[C@H](C)CN(CCc1ccccc1)[C@H](C)CO2 | 1.05 ± 0.042 |
| N#C[C@H]1[C@@H](c2ccccc2)[C@@H](CO)N1C(=O)c1ccc2c(c1)OCO2 | 1.08 ± 0.022 |
| C/C=C/c1ccc2c(c1)[C@@H]1[C@@H](CCN1C(=O)C1CCCC1)[C@H](CO)N2 | 1.06 ± 0.045 |
| O=C(NC[C@H]1[C@H](c2ccccc2)[C@@H](CO)N1Cc1ccccn1)C1CCCC1 | 0.9562 ± 0.0077 |
| Cc1nn(C)cc1NC(=O)C[C@@H]1CC[C@@H]2[C@H](COc3ccc(NC(=O)c4cccc(F)c4)cc3C(=O)N2C)O1 | 1.15 ± 0.11 |
| OC[C@@H]1[C@H](c2ccc(-c3cccnc3)cc2)[C@H]2CN(Cc3ccccn3)CCCCN12 | 0.979 ± 0.024 |
| Cc1cccc(-c2ccc([C@H]3[C@@H](CO)N4CCCCN(S(=O)(=O)c5ccccc5F)C[C@@H]34)cc2)c1 | 1 ± 0.044 |
| Cc1noc(C)c1NC(=O)Nc1ccc2c(c1)C(=O)N(C)[C@H]1CC[C@H](CC(=O)Nc3ccc4c(c3)CCCC4)O[C@@H]1CO2 | 1.086 ± 0.0014 |
| CN(C)C(=O)c1cccc(-c2ccc3c(c2)[C@@H]2[C@@H](CCN2C(=O)Cc2ccccc2)[C@@H](CO)N3)c1 | 1.04 ± 0.025 |
| CCCN1[C@H](CO)[C@H](c2ccc(C#Cc3ccccc3)cc2)[C@@H]1CNC1CCCC1 | 0.914 ± 0.021 |
| CN(C)C(=O)c1cccc(-c2ccc3c(c2)[C@H]2[C@H](CCN2C(=O)c2cnccn2)[C@H](CO)N3)c1 | 1.1 ± 0.035 |
| C/C=C/c1ccc([C@H]2[C@@H](CO)N(CC3CCCC3)[C@H]2CNS(C)(=O)=O)cc1 | 1.03 ± 0.099 |
| COc1ccc2c3c([C@H](CO)N(CC4CCOCC4)C[C@]33CN(Cc4nccs4)C3)n(C)c2c1 | 1.08 ± 0.019 |
| C[C@@H]1CCCCO[C@@H](CN(C)CC2CCCCC2)[C@H](C)CN([C@@H](C)CO)C(=O)c2cc(NS(C)(=O)=O)ccc2O1 | 1.08 ± 0.061 |
| CCCNC(=O)N1[C@H](C#N)[C@@H](c2ccc(C#Cc3cccc(F)c3)cc2)[C@@H]1CO | 0.981 ± 0.013 |
| Cc1noc(C)c1NC(=O)N(C)C[C@H]1Oc2ccc(NC(=O)Cc3cn(C)c4ccccc34)cc2CC(=O)N([C@@H](C)CO)C[C@H]1C | 0.941 ± 0.2 |
| O=C(Nc1cc(F)ccc1F)N1CCCCN2[C@@H](CO)[C@@H](c3ccc(C4=CCCCC4)cc3)[C@@H]2C1 | 0.818 ± 0.063 |

| Compound | viability index |
| --- | --- |
| COc1ccc(-c2ccc3c(c2)[C@@H]2[C@@H](CCN2C(=O)c2cccc(F)c2)[C@H](CO)N3)cc1 | 0.848 ± 0.042 |
| OC[C@@H]1Nc2ccc(C3=CCCCC3)cc2[C@@H]2[C@H]1CCN2Cc1nccs1 | 1.06 ± 0.059 |
| N#C[C@@H]1[C@H](c2ccccc2C2=CCCCC2)[C@H](CO)N1C(=O)CN1CCOCC1 | 1.17 ± 0.13 |
| CCCC(=O)N1CC[C@@]2(CC1)CN(Cc1ccc(Cl)cc1)[C@@H](CO)c1[nH]c3cc(OC)ccc3c21 | 0.795 ± 0.039 |
| COCC(=O)N1CC[C@@]2(CC1)CN([C@@H](CO)c1c2c2ccc(OC)cc2n1C)C(=O)c1ccccn1 | 1.02 ± 0.1 |
| O=C(C[C@H]1CC[C@H](NC(=O)C2CC2)[C@H](CO)O1)Nc1ccccc1 | 0.992 ± 0.033 |
| COc1ccc(C(=O)Nc2ccc3c(c2)C(=O)N(C)[C@H]2CC[C@H](CC(=O)NCC4CC4)O[C@H]2CO3)cc1 | 0.823 ± 0.15 |
| COc1ccc([C@@H]2C/C=C\C[C@H](c3ccc(F)cc3)NC(=O)CCC(=O)N2)c(OC)c1 | 1.015 ± 0.01 |
| N#C[C@@H]1[C@@H](c2ccccc2-c2ccccc2)[C@H](CO)N1C(=O)Cc1ccncc1 | 1.1 ± 0.2 |
| COc1ccc(NC(=O)N2C[C@@H]3[C@H](c4ccccc42)[C@H](CO)N3Cc2ccccn2)cc1 | 0.993 ± 0.11 |
| O=C(NC[C@@H]1[C@H](c2ccccc2)[C@@H](CO)N1C(=O)C1CCC1)NC1CCCC1 | 0.976 ± 0.12 |
| C[C@H]1CN([C@@H](C)CO)C(=O)c2ccccc2-c2ccccc2CO[C@H]1CN(C)Cc1ccccc1C(F)(F)F | 0.726 ± 0.14 |
| OC[C@@H]1[C@H](c2ccc(-c3ccc(F)cc3)cc2)[C@H](CNC2CCCC2)N1CCC(F)(F)F | 0.837 ± 0.1 |
| C[C@H](NC(=O)C[C@@H]1C=C[C@H](NS(=O)(=O)c2cccc(F)c2)[C@H](CO)O1)c1ccccc1 | 1.08 ± 0.11 |
| CN(C)C(=O)c1cccc(-c2ccc3c(c2)[C@H]2[C@H](CCN2C(=O)Cc2ccccc2)[C@H](CO)N3)c1 | 1.03 ± 0.03 |
| O=C(C[C@@H]1CC[C@H]2NC[C@@H](O)COC[C@@H]2O1)NCc1ccc2c(c1)OCO2 | 1.07 ± 0.015 |
| C[C@@H]1CCCCO[C@@H](CN(C)S(=O)(=O)c2cn(C)cn2)[C@H](C)CN([C@@H](C)CO)C(=O)c2cc(NC(=O)Nc3cccc4ccccc34)ccc2O1 | 1.02 ± 0.062 |
| COc1ccc2c3c([nH]c2c1)[C@@H](CO)N(C[C@]31CN(CC2CC2)C1)C(=O)CN(C)C | 0.939 ± 0.018 |
